Measurements published in PubChem BioAssay (EPA / NIEHS).
Inconclusive results are not listed. Activity calls are given as the source filed them. How the source made its calls: active means hit-call score of the fitted dose curve at least 0.9, where 1 is the maximum; inconclusive means response in the unintended direction; inactive means score below 0.9.

Key:
[1] = ATG_M_19_XSP1: Attagene TRANS-FACTORIAL Multi-Species (XSP1) HepG2 Assay for M19 Transcription Factor (Internal Marker) (AID 2283798)
Summary of the method: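 HepG2 cells transiently transfected with multiplexed GAL4-UAS reporter units, dosed 24 h with 3 nM 6-alpha-fluorotestosterone present for partial AR stimulation. Reporter mRNA measured by RT-PCR with capillary electrophoresis; gain-of-signal fitted relative to DMSO.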

[2] = ATG_M_32_XSP1: Attagene TRANS-FACTORIAL Multi-Species (XSP1) HepG2 Assay for M32 Transcription Factor (Internal Marker) (AID 2283799)
Summary of the method: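 HepG2 cells transiently transfected with multi-species TRANS reporter units, dosed 24 h with 3 nM 6-alpha-fluorotestosterone present. Internal-marker reporter mRNA quantified by RT-PCR and capillary electrophoresis; positive-direction fit versus DMSO.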

[3] = molecular target: Peroxisome proliferator-activated receptor gamma (Homo sapiens) (UniProt P37231); test: ATG_hPPARg_XSP1: Attagene TRANS-FACTORIAL Multi-Species (XSP1) HepG2 Assay for human Peroxisome Proliferator-activated Receptor gamma (PPARg) (AID 2283800)
Summary of the method: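 HepG2 cells transiently transfected with GAL4-UAS reporter units carrying chimeric NR-Gal4 proteins; 3 nM 6-alpha-fluorotestosterone present. After 24 h dosing, reporter mRNA quantified by RT-PCR and capillary electrophoresis; gain of signal relative to DMSO.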

[4] = molecular target: mouse Peroxisome Proliferator-activated Receptor gamma (PPARg), Pparg (gene 19016) (UniProt P37238); test: ATG_mPPARg_XSP1: Attagene TRANS-FACTORIAL Multi-Species (XSP1) HepG2 Assay for mouse Peroxisome Proliferator-activated Receptor gamma (PPARg) (AID 2283802)
Summary of the method: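 HepG2 cells transiently transfected with GAL4-UAS reporter units driven by mouse PPARg–GAL4 chimera; 3 nM 6-alpha-fluorotestosterone present. After 24 h dosing, reporter mRNA quantified by RT-PCR, fluorescent labelling and capillary electrophoresis; gain of signal versus DMSO.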

[5] = molecular target: Nuclear receptor subfamily 1 group I member 2 (Mus musculus) (UniProt O54915); test: ATG_mPXR_XSP1: Attagene TRANS-FACTORIAL Multi-Species (XSP1) HepG2 Assay for mouse Pregnane X Receptor (PXR) (AID 2283803)
Summary of the method: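 Transiently transfected HepG2 cells expressing a receptor-Gal4 chimera drive a GAL4-UAS reporter; 3 nM 6-alpha-fluorotestosterone included. Reporter mRNA read 24 h post-dose by RT-PCR and capillary electrophoresis; gain of signal relative to DMSO.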

[6] = test system: turtle Thyroid Hormone Receptor, alpha (TRa), gene 101949057; test: ATG_trTRa_XSP1: Attagene TRANS-FACTORIAL Multi-Species (XSP1) HepG2 Assay for turtle Thyroid Hormone Receptor, alpha (TRa) (AID 2283806)
Description: ATG_XSP1_multi-species_TRANS is a cell-based, multiplexed assay created by modifying the existing Attagene TRANS-FACTORIAL system to include a panel of nuclear receptors from some or all the following species: human (Homo sapiens), mouse (Mus musculus), frog (Xenopus laevis), zebrafish (Danio rerio), chicken (Gallus gallus), and turtle (Chrysemys picta). The ECOTOX-FACTORIAL format uses HepG2, a human liver cell line, with measurements taken at 24 hours after chemical dosing in a 24-well plate. Xsp1 included 3 nM 6-alpha-fluorotestosterone to partially stimulate the androgen receptor.ATG_trTRa_XSP1 is one of 29 assay components measured or calculated from the ATG_XSP1_multi-species_TRANS assay. It is designed to make measurements of mRNA induction, a form of inducible reporter, as detected with fluorescence intensity signals by Reverse transcription polymerase chain reaction (RT-PCR) and Capillary electrophoresis technology.The assay endpoint ATG_trTRa_XSP1 was analyzed in the positive analysis fitting direction relative to DMSO as the negative control and baseline of activity. Using a type of inducible reporter, measures of mRNA for gain-of-signal activity can be used to understand the reporter gene at the transcription factor-level as they relate to the gene TR. Furthermore, this assay endpoint can be referred to as a primary readout, because this assay has produced multiple assay endpoints where this one serves a reporter gene function. To generalize the intended target to other relatable targets, this assay endpoint is annotated to the nuclear receptor intended target family, where the subfamily is non-steroidal.
Human liver HepG2 cells are transiently transfected with multiple reporter transcription units (MRTUs) in 6-well plates using FuGene 6 reagent (Roche; 3 ml FuGene/1 mg DNA). The MRTU constructs are regulated by a cis-regulating element (promoter). […] A major difference between the CIS and TRANS system is that in CIS activities of endogenous TFs are measured, whereas the TRANS assay evaluates changes in activities of exogenous, chimeric NR-Gal4 proteins. […] At the end of 24 hour incubation, total RNA was isolated using TriZol reagent (Invitrogen). The isolated RNA is then reverse-transcribed using oligo(dT) primer and Mo-MLV reverse transcriptase (Invitrogen) with DNAse I (Ambion) treatment for 30 min. […] The fragments were purified using Qiaquick PCR columns (Qiagen), analyzed on an ABI 3130xL genetic analyzer (Applied Biosystems) with peak positions identified by using a set of X-rhodamine (ROX)-labeled MapMarker1000 molecular weight standards (BioVentures). […]

[7] = molecular target: zebrafish Thyroid Hormone Receptor alpha (TRa), thraa (gene 30670) (UniProt Q98867); test: ATG_zfTRa_XSP1: Attagene TRANS-FACTORIAL Multi-Species (XSP1) HepG2 Assay for zebrafish Thyroid Hormone Receptor alpha (TRa) (AID 2283807)
Summary of the method: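 HepG2 cells transiently transfected with GAL4-UAS reporter units including a zebrafish TRa–Gal4 chimera, dosed 24 h with 3 nM 6-alpha-fluorotestosterone present. Reporter mRNA quantified by RT-PCR and capillary electrophoresis; gain versus DMSO.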

[8] = molecular target: zebrafish Thyroid Hormone Receptor beta (TRb), thrb (gene 30607) (UniProt Q9PVE4); test: ATG_zfTRb_XSP1: Attagene TRANS-FACTORIAL Multi-Species (XSP1) HepG2 Assay for zebrafish Thyroid Hormone Receptor beta (TRb) (AID 2283809)
Summary of the method: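 HepG2 cells transiently transfected with multiplexed GAL4-UAS reporter units expressing chimeric zebrafish TRb–Gal4. Dosed 24 h with 3 nM 6-alpha-fluorotestosterone present; reporter mRNA measured by RT-PCR, HpaI digestion and capillary electrophoresis; gain of signal versus DMSO.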

[9] = test system: zebrafish Peroxisome Proliferator-activated Receptor gamma (PPARg), gene 557037; test: ATG_zfPPARg_XSP1: Attagene TRANS-FACTORIAL Multi-Species (XSP1) HepG2 Assay for zebrafish Peroxisome Proliferator-activated Receptor gamma (PPARg) (AID 2283801)
Summary of the method: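 HepG2 cells transiently transfected with GAL4-UAS reporter units including a zebrafish PPARg–GAL4 chimera, dosed 24 h with 3 nM 6-alpha-fluorotestosterone present. Reporter mRNA quantified by RT-PCR, FAM labelling, HpaI digestion and capillary electrophoresis; induction versus DMSO.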

[10] = molecular target: human Thyroid hormone Receptor beta (TRb), THRB (gene 7068) (UniProt P10828); test: ATG_hTRb_XSP1: Attagene TRANS-FACTORIAL Multi-Species (XSP1) HepG2 Assay for human Thyroid hormone Receptor beta (TRb) (AID 2283808)
Summary of the method: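 HepG2 cells transiently transfected with reporter units driving GAL4-UAS reporters for chimeric NR-Gal4 proteins; 24 h chemical exposure with 3 nM 6-alpha-fluorotestosterone present. Reporter mRNA quantified by RT-PCR and capillary electrophoresis, gain of signal versus DMSO.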

Nuclear receptor subfamily 1 group I member 2 (Mus musculus), sequence (O54915 whole entry, looked up, the tested form may be a part): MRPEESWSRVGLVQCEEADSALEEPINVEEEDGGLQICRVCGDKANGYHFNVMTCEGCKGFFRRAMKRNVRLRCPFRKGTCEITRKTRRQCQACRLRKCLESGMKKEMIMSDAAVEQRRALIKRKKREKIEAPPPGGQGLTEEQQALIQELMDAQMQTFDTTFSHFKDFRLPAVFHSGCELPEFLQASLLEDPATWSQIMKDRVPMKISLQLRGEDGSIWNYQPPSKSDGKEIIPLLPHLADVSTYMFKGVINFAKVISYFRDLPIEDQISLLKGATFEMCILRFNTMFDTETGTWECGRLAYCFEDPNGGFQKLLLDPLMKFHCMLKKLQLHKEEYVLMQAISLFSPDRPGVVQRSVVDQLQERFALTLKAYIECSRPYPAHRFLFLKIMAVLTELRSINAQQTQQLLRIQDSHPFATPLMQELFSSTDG
mouse Peroxisome Proliferator-activated Receptor gamma (PPARg), Pparg (gene 19016), sequence (P37238 whole entry, looked up, the tested form may be a part): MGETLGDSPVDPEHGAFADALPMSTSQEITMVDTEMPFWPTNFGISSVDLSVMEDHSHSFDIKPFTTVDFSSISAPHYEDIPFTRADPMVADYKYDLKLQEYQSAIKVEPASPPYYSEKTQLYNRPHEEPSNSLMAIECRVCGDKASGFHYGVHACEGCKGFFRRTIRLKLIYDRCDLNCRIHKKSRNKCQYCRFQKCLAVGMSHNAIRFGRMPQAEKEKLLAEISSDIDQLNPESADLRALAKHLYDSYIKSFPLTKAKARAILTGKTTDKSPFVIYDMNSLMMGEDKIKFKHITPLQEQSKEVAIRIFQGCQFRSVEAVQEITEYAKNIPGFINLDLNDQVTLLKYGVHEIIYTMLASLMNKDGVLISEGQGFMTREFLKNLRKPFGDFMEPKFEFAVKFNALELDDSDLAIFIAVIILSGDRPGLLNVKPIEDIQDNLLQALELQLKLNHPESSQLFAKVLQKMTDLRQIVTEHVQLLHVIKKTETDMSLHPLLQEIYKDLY
zebrafish Thyroid Hormone Receptor beta (TRb), thrb (gene 30607), sequence (Q9PVE4 whole entry, looked up, the tested form may be a part): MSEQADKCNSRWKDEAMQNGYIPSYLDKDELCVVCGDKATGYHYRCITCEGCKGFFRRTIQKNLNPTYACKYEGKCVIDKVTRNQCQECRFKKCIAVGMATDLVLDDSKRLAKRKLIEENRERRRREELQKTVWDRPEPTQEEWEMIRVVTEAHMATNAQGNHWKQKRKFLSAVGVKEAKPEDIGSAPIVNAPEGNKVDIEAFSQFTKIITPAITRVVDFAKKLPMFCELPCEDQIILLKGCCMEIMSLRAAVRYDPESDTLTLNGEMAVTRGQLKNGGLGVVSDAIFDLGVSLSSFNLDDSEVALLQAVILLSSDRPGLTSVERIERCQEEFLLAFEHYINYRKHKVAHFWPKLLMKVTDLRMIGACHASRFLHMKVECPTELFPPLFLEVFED
Peroxisome proliferator-activated receptor gamma (Homo sapiens), sequence (P37231 whole entry, looked up, the tested form may be a part): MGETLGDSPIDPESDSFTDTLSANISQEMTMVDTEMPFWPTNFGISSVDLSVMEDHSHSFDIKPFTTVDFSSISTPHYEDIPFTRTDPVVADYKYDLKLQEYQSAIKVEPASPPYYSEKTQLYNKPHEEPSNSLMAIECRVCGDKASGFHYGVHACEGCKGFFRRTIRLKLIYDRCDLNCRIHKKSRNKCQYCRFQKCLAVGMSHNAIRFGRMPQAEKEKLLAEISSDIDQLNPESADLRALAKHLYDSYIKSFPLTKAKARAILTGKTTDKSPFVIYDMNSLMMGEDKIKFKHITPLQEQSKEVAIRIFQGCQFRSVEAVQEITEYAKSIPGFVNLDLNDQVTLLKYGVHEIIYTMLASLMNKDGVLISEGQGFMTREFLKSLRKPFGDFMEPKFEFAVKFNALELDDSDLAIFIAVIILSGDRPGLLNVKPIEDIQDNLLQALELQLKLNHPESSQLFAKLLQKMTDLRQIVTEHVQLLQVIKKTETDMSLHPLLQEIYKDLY
zebrafish Thyroid Hormone Receptor alpha (TRa), thraa (gene 30670), sequence (Q98867 whole entry, looked up, the tested form may be a part): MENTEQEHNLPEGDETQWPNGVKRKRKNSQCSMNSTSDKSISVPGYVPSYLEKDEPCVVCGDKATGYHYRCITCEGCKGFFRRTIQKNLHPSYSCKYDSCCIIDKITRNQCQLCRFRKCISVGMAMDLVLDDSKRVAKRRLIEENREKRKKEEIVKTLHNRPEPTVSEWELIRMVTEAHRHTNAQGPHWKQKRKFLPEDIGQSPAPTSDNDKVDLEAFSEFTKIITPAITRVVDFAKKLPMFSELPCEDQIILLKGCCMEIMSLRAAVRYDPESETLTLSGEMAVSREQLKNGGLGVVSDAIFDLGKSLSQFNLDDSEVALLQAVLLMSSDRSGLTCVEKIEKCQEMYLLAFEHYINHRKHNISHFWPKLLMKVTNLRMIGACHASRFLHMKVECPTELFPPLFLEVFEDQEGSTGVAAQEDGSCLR
human Thyroid hormone Receptor beta (TRb), THRB (gene 7068), sequence (P10828 whole entry, looked up, the tested form may be a part): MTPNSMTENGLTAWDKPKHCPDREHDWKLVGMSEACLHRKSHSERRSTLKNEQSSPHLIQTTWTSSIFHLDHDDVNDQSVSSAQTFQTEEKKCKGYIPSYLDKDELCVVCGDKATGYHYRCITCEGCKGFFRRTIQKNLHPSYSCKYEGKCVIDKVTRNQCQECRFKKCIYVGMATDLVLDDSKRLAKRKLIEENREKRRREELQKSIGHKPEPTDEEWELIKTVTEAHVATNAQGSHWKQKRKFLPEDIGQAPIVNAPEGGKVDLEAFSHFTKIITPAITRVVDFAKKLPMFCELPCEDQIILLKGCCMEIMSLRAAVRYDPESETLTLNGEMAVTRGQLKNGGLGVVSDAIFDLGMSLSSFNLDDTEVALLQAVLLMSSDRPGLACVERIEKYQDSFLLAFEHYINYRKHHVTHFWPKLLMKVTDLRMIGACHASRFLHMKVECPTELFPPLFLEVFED

SMILES | outcome [1] | outcome [2] | AC50 [3] | AC50 [4] | AC50 [5] | outcome [6] | outcome [7] | outcome [8] | outcome [9] | outcome [10]
CCOP(=S)(OCC)Oc1ccc2c(C)c(Cl)c(=O)oc2c1 | inactive | inactive | 11.4 µM (active) | 26.7 µM (active) | 0.214 µM (active) | inactive | inactive | inactive | – | –
CCCOCC(=Nc1ccc(Cl)cc1C(F)(F)F)n1ccnc1 | inactive | inactive | 0.985 µM (active) | 0.674 µM (active) | 0.201 µM (active) | inactive | inactive | inactive | inactive | inactive
C#CC(C)(C)NC(=O)c1cc(Cl)cc(Cl)c1 | – | – | – | – | 13.3 µM (active) | inactive | inactive | inactive | – | inactive
C#CCC1=C(C)C(OC(=O)C2C(C=C(C)C)C2(C)C)CC1=O (stereo not drawn) | – | inactive | 27.2 µM (active) | 26.7 µM (active) | 0.32 µM (active) | – | inactive | inactive | – | inactive
CCc1cccc(C)c1N(C(=O)CCl)C(C)COC (stereo not drawn) | – | inactive | 5.37 µM (active) | 25.5 µM (active) | 3.28 µM (active) | inactive | inactive | inactive | inactive | –
